We go through 39 molecules from PubChem BioAssay (NCI).

This is part of a sample that, as a whole, favours compounds with a hit. Of some 83,000 tested, about 20% had one in any assay.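 Percent growth is the endpoint: 0 to 100 indicates growth inhibition (40 means 60% inhibition), 0 means no net growth, and negative values indicate cell death.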 Values without a mark were called inactive. The source made the active and inactive calls. How the source made its calls: active means growth percent below 10; inactive means the rest.

The subject of this experiment is HCT-15 colon. Briefly: NCI-60 one-dose screen, 48 h (100 = growth as untreated, 0 = no growth, -100 = all killed). The following applies: 10 µM unless noted.
Regarding `O=C(CCCCC(=O)N/N=C\c1ccccc1O)N/N=C\c1ccccc1O`, the growth was 21%. The same measure for `COc1cc(-c2nc(C(=O)NCC(=O)NO)nn2-c2ccc(Cl)cc2)cc(OC)c1OC`: 101%. The same measure for `O=c1ccccc(-c2ccc(Br)cc2)c1O`: 26.3%; for `Cc1cc2nc(NC(=O)CN3CCN(CCN4C(=O)c5cccc6cccc(c56)C4=O)CC3)sc2cc1C`: 81.1%; for `COc1cc(C(=O)/C=C/c2cccnc2Nc2ccc(Cl)cc2)cc(OC)c1OC`: -45.9% (active). The same measure for `COc1ccc(-c2nnc(SCC(=O)c3ccc(Cl)cc3)o2)cc1`: 104%; for `COc1cc(/C=C/C(=O)Nc2cccnc2Nc2ccc(F)cc2)cc(OC)c1OC`: 99%.

On to `O=C1/C(=C/c2ccccc2O)N=C2SCCCN12`, for which the growth is 97%. The same measure for `CC(C)(CCCN=C(N)Nc1ccc(Cl)cc1)c1ccc(F)cc1`: 67.1%.

On to `CCCCC[C@H]1C/C=C2/C(=O)C=C[C@@H]2C/C=C\CCCC(=O)O1`, for which the growth is -18.8% (active).

As to `COc1ccc2c(c1)C(=O)/C(=C/c1ccccn1)CC2`, the growth was 68.5%. For `C=C1C(=O)O[C@H]2[C@H]1CC/C(COC(=O)NCCc1ccc(OC)c(OC)c1)=C\CC[C@@]1(C)O[C@@H]21` the value was 61.7%; for `COc1cc(-c2nn(-c3ccc(Br)cc3)cc2C(=O)O)ccc1O`, 103%. The same measure for `CCCCCC(=O)Oc1ccc(/C(=C(\C)c2ccc(OC)cc2)c2ccc(OCCN3CCCCC3)cc2)cc1`: 9.94% (active); for `COC(=O)[C@@H]1CCCN1C(=O)[C@@H]1CCCN1C(=O)[C@H](Cc1ccccc1)NC(=S)Nc1cc(C(F)(F)F)cc(C(F)(F)F)c1`: 76.4%; for `CCOc1ccc(C(C)=O)cc1NC(=O)c1cccc(-c2nnn(CC)n2)c1`: 46.8%. The same measure for `O=[N+]([O-])c1ccccc1/C=N\NC(=S)N/N=C/c1ccccc1[N+](=O)[O-]`: 35.8%; for `O=[N+]([O-])c1ccc2c(c1)Cc1cc(F)ccc1-2`: 97.1%. In the case of `CC(=O)OC[C@H]1O[C@H](OC(C)=O)[C@H](NC(=O)/C=C/CCl)[C@@H](OC(C)=O)[C@@H]1OC(C)=O`, the growth is 99.1%.

On to `CCC#CC[C@H](O)C/C=C1/C(=O)C=C[C@@H]1C/C=C\CCCC(=O)OC`, for which the growth is 3.26% (active).

With `CC/C=C\C[C@H](O)C/C=C1/C(=O)C=C[C@@]1(C)C/C=C\CCCC(=O)OC`, the growth was 101%. The same measure for `CC[N+](CC)=c1sc2c(s1)C(c1ccc(Cl)cc1)Oc1ccc(Cl)cc1-2` (centres undefined): 62.9%. Take `COc1cccc(-c2nc(SCC(=O)Nc3ccc(C(=O)/C=C/c4ccc(OC)c(OC)c4)cc3)[nH]c(=O)c2C#N)c1`: the growth is 83.6%.

For the molecule `COc1ccc(CN2c3ccccc3Oc3ccccc32)cc1O`, the growth is 28.1%.

With `C=C1C(=O)O[C@H]2[C@H]1CC/C(C=Nc1ccc(C(F)(F)F)cc1N)=C\CC[C@@]1(C)O[C@@H]21`, the growth is 2.23% (active). For `COc1ccc2c(c1)C(=O)/C(=C/c1cccnc1)CC2` the value was 92.8%; for `Clc1ccc2c(NCCCCNc3nc(N4CCOCC4)nc4ccccc34)ccnc2c1`, 22.9%; for `COc1ccccc1Nc1nc(-c2cc3cccc(C(F)(F)F)c3oc2=O)cs1`, 16%. For `CCc1c(Nc2ccccc2C)nc(N)[nH]c1=O` the value was 98.4%; for `O=c1oc2c(C(F)(F)F)cccc2cc1-c1csc(Nc2ccc(OCCF)cc2)n1`, 17.3%. For `COc1ccc(CN2c3ccccc3Sc3ccccc32)c(C(F)(F)F)c1` the value was 37.3%. Turning to `COc1cc2c(cc1O)CC[C@@H]1[C@@H]2CC[C@]2(C)[C@@H](OCCN(C)C)CC[C@@H]12`, the growth is 34%. The same measure for `CCNc1ncnc2c1cnn2C1CCCO1` (centres undefined): 106%; for `NC(=NCCCC1(c2ccccc2)CCCC1)Nc1ccc(Cl)cc1`: 28.9%; for `CCOc1ccc(-n2nc(C(=O)Nc3cc(OC)c(OC)c(OC)c3)nc2-c2cc(OC)c(OC)c(OC)c2)cc1`: 82.1%. For `COc1ccc(CN2c3ccccc3Sc3ccccc32)cc1O` the value was 33.1%. For `NCCNc1nc(Nc2ccc(-c3nc4ccccc4[nH]3)cc2)c2cn[nH]c2n1` the value was 101%; for `COc1cccc2c1C(=O)c1c(O)c3c(c(O)c1C2=O)C[C@](O)(C(=O)CO)C[C@H]3O[C@@H]1C[C@@H](NC(=O)CCCCCN(C)C2(c3ccc(F)cc3)CC3CCC2C3)[C@H](O)[C@@H](C)O1` (some centres undefined), 0.779% (active); for `CC(O)CN(CC(C)O)c1ccc2c(c1)Cc1cc([N+](=O)[O-])ccc1-2` (centres undefined), 83.5%.
